The text below walks through data of PubChem BioAssay AID1532 (PCMD, 2009).

Structures are written as SMILES. The campaign covered roughly 110,000 compounds. About 420 (0.38%) were called active. No stated cut-off is given here; in the data, active means inhibition above about 30% (passing the limit was not always enough); inconclusive means no clear call, values can overlap the other calls. Many of the other results were omitted from the sample, so actives are more common in it than they were.

The test system of the assay is RmlC (dTDP-4-dehydrorhamnose 3,5-epimerase) and RmlD (dTDP-4-dehydrorhamnose reductase), coupled enzyme assay. Nature of the assay: RmlC and RmlD coupled enzyme inhibitors, primary screen, biochemical, 384-well, compound mixtures, retest (AID 1532). Conditions: 384-well mixture HTS, at 5.5 µM, stronger effect = higher value.
Where [1] appears, read: measured here: mean retest inhibition.

As a reminder, the inhibition is the relative decrease from the control value, in per cent. Regarding `O=C1c2ccccc2S(=O)(=O)c2cc(N3CCN(c4ccccn4)CC3)ccc21`, the inhibition is -10.5% (inactive).

Turning to `C=CCSc1nnc2c(n1)-c1cccc3cccc-2c13`, the inhibition is 10.4% (inactive).

Regarding `COc1ccc(-c2nc3c(s2)CCc2onc(-c4ccc(Br)cc4)c2-3)cc1`, the inhibition is -14.4% (inactive).

For `COC(C[C@@H](O)C[C@@H](O)[C@H](C)OCc1ccccc1)OC`, the inhibition is 1.16% (inactive).

Take `C=CC(COCc1ccccc1)N(Cc1ccccc1)S(=O)(=O)c1ccccc1Br` (centres undefined): the inhibition is 14.3% (inactive).

Regarding `CC(C)C[C@H](CO)Nc1nc(N(C)c2cccc(Cl)c2)c2ncn(C(C)C)c2n1`, the inhibition is 4.1% (inactive).

In the case of `NCCCC[C@@H]1NC(=O)[C@H](CCC(=O)O)NC(=O)c2cc([N+](=O)[O-])cc(I)c2NCC[C@@H](C(N)=O)NC1=O`, the inhibition is -2.74% (inactive).

Consider `COC(C[C@@H](O)C[C@H](O)[C@H](C)OCc1ccccc1)OC`, for which the inhibition was 8.66% (inactive).

For the molecule `COc1cccc(NC(=S)N(CCc2c(C)[nH]c3ccccc23)Cc2ccco2)c1`, the inhibition was -5.74% (inactive).

`O=c1cc(-c2ccccc2)[nH]c2cc(F)ccc12`: the inhibition was 2.31% (inactive).

Turning to `C=CCCN(Cc1ccccc1)S(=O)(=O)c1ccccc1Br`, the inhibition is 17.6% (inactive).

On to `CC1CCN(c2oc(-c3ccccc3F)nc2C#N)CC1`, for which the inhibition was 19.3% (inactive).

Turning to `COc1ccccc1-c1nc(C#N)c(N2CCC(C(N)=O)CC2)o1`, the inhibition was 31.8% (active). For the same molecule, the inhibition under setting [1] stood at 33.6%.

Take `COc1ccccc1-c1nnc(SCC(=O)N2CC(C)CC(C)C2)o1` (centres undefined): the inhibition is -13.8% (inactive).

As for `O=C(NC1CC1)C1=C[C@H](c2coc3ccccc3c2=O)C[C@H](OCCCCO)O1`, the inhibition is -32.1% (inactive).

On to `O=C(C1=C[C@H](C2CC2)C[C@H](OCc2ccc(CO)cc2)O1)N1CCN(Cc2ccccc2)CC1`, for which the inhibition was 2.28% (inactive).

On to `CCN1C(=O)N[C@@H](c2ccccc2)[C@H](C(C)=O)[C@H]1C`, for which the inhibition was -8.96% (inactive).

Turning to `COC(=O)CCCC1=CC2=CC(=O)C(C)(OC(=O)c3cccs3)C(=O)C2=CN1c1cccc(C#N)c1` (centres undefined), the inhibition is -9.55% (inactive).

For the molecule `CC(=O)c1ccc2c(ccc3ccccc32)c1`, the inhibition is 5.48% (inactive).

Take `O=C(NCc1cc(C(F)(F)F)cc(C(F)(F)F)c1)C1CC(c2cccc(F)c2)=NO1` (centres undefined): the inhibition is 2.58% (inactive).

As for `CCOC(=O)c1cccc(NC(=O)c2ccc(F)cc2F)c1`, the inhibition is -9.66% (inactive).

For the molecule `NC(=O)C1=C[C@H](c2csc3ccccc23)C[C@H](OCc2ccc(CO)cc2)O1`, the inhibition is -63% (inactive).

For `NC(=O)CC[C@@H]1NC(=O)[C@H](CO)NC(=O)c2cc([N+](=O)[O-])cc(I)c2NCC[C@@H](C(N)=O)NC1=O`, the inhibition is -1.33% (inactive).

For `COc1ccc(C#Cc2c(-c3ccc(OC)cc3)oc3ccc(-c4ccc5c(c4)OCO5)cc23)cc1`, the inhibition under setting [1] turned out to be 110%.

Take `C[C@@H](C(=O)N1CCNCC1)n1cc(CCC(=O)O)nn1`: the inhibition is -10.6% (inactive).

`CCO[C@H]1OC(C(=O)N2CCN(Cc3ccccc3)CC2)=C[C@@H](c2cn(C(C)=O)c3ccccc23)[C@@H]1CCCO`: the inhibition was 77% (inactive). Under setting [1], the inhibition came out at 8.54%.

Turning to `COc1cc(OC)c2ccc(=O)oc2c1C(CCN1CCN(c2ccccc2)CC1)c1ccc2c(c1)OCO2` (centres undefined), the inhibition was -3.48% (inactive).

Take `CNC(=O)c1[nH]cnc1C(=O)N[C@@H](CC(C)C)C(=O)OC(C)(C)C`: the inhibition was -13.2% (inactive).

With `O=c1c(-c2ccccc2)coc2cc(O)ccc12`, the inhibition was 44.3% (inactive). Under setting [1], the inhibition was 18%.

Take `CCO[C@@H]1OC(C(=O)N2CCOCC2)=C[C@H](C)[C@H]1CCCO`: the inhibition was -9.82% (inactive).

In the case of `CCO[C@H]1OC(C(=O)NCc2ccccc2)=C[C@@H](c2coc3ccccc3c2=O)[C@@H]1CCCO`, the inhibition is 1.17% (inactive).

Take `CCCCN1C(N)=NC[C@@H]1Cc1ccccc1`: the inhibition is -9.09% (inactive).

As to `CN(C(=O)c1ccccn1)c1nnc(-c2ccccn2)s1`, the inhibition is 73.7% (active). In addition, the inhibition under setting [1] amounted to 110%.

As to `CCCn1c(=NC(C)=O)c(C(=O)OCC)cc2c(=O)n3ccccc3nc21`, the inhibition is 48.4% (active). For the same molecule, under setting [1], the inhibition was 60.1%.

`C#CCOCCOCCOCCNc1nc(N2CCN(C(=O)[C@H](CCC(=O)O)n3cc(C(N)CO)nn3)CC2)nc(N2CCN(C(=O)[C@H](CCCCN)n3cc(C(N)[C@H](C)CC)nn3)CC2)n1` (some centres undefined): the inhibition is 2.59% (inactive).

As for `Cc1nc(C(=O)Nc2ccc(Cl)cc2)sc1C1(C)CC(c2ccccc2)=NO1` (centres undefined), the inhibition was 7.11% (inactive).

Take `O=C1NC[C@@H](Cc2ccc(O)cc2)N(CCc2cccc(F)c2)C1=O`: the inhibition is 6.42% (inactive).

Take `CCOC(=O)C[C@H]1c2ccc(C(F)(F)F)cc2S(=O)(=O)N1c1ccccc1`: the inhibition was -16.1% (inactive).

As for `C=CC1C(OC2OC(CO)C(O)C(O)C2O)OC=C(C(=O)OC)C1CC1CC(=O)CC(CC(=O)CCc2ccc(O)cc2)O1` (centres undefined), the inhibition is 3.85% (inactive).

In the case of `CN(C(=O)C1CCOC1)c1nnc(-c2cccnc2)s1` (centres undefined), the inhibition is -5.38% (inactive).

As for `C#CCNC(=O)C1=C[C@@H](c2ccccc2)[C@H](CCCO)[C@@H](OCC)O1`, the inhibition is 0.66% (inactive).

For `CC(=O)N[C@H]1[C@H]([C@H](O)[C@H](O)CO)OC(C(=O)O)=C[C@@H]1O`, the inhibition was 1.59% (inactive).

Take `CC(NC(=O)Nc1ccccc1)C(c1cccs1)N1CCN(c2ccccc2)CC1` (centres undefined): the inhibition is 10.1% (inactive).

Consider `COc1ccc(-c2cc3ccc(OCc4nn[nH]n4)cc3oc2=O)cc1`, for which the inhibition is 94.2% (inactive). The inhibition under setting [1] is 82.7%.

For the molecule `O=C(NCc1ccccc1)c1onc(CSc2ccncc2)c1C(=O)NCc1ccccc1`, the inhibition was 2.05% (inactive).

For the molecule `CC(=O)Nc1ccc(NC(=O)c2sc3nc4c(c(-c5ccc(C)cc5)c3c2N)CCC4)cc1`, the inhibition is 47.9% (active). For the same molecule, the inhibition under setting [1] was found to be 82.8%.

`OCC[C@H]1C[C@H](O)[C@@H](O)[C@]2(CCCCO2)O1`: the inhibition is 7.31% (inactive).

With `COc1ccc(COCCN2CCN(S(=O)(=O)c3ccccc3)CCC2=O)cc1`, the inhibition is 2.31% (inactive).

Regarding `COC(C[C@H](O)CC(=O)[C@@H](C)OCc1ccccc1)OC`, the inhibition is 5.9% (inactive).

Take `c1ccc(-c2ccnc3nc(-n4cccc4)nn23)cc1`: the inhibition was -3.61% (inactive).

As for `COC(C/C=C/C(=O)[C@@H](C)OCc1ccccc1)OC`, the inhibition is 9.13% (inactive).

Turning to `CCOC(=O)c1c(NC(=O)C(C)Sc2c[nH]c3ccccc23)sc2c1CCC2` (centres undefined), the inhibition is -9.18% (inactive).

For `COc1ccc(CNC(=O)C2(CC3CC(c4ccccc4)=NO3)CCN(C(=O)c3cccc(O)c3)CC2)cc1` (centres undefined), the inhibition was -4.7% (inactive).

For `O=C(O)C1=C[C@H](c2cccs2)C[C@H](OCCCCO)O1`, the inhibition was 5.69% (inactive).

As to `Cn1ccnc1-c1nnn(-c2ccc(F)cc2)n1`, the inhibition was -8.61% (inactive).

In the case of `CC(Sc1nc2c([nH]c3ccccc32)c(=O)n1C)c1ccccc1` (centres undefined), the inhibition was -7.85% (inactive).

For `COc1ccc(CN2CC[C@H]3C=CC[C@@H](C(=O)N4CCOCC4)[C@H]3C2=O)cc1OC`, the inhibition was 7.97% (inactive).
